Sm TGR block: S. mansoni TGR enzyme inhibition | hit rate 3% among 360,000 | Potency, µM (series often up to 114 µM), inactives show at the highest dose activity change, negative = inhibition, actives largely listed as inhibitors | purified TGR, DTNB reduction, TNB absorbance 405 nm | Q962Y6; also: nearly all actives have a fitted effect of over 60% in size
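Kinetic colorimetric format: TGR-catalysed, NADPH-driven DTNB reduction monitored via TNB absorbance. Enzyme dispensed at 20 nM; compound exposure 15 min at room temperature before reaction start.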
FMDV antiviral: antivirals against foot and mouth disease virus; FMDV antiviral cell-based qHTS; Potency, µM (titrated, usually from 57.9 µM), for inactives: at the top dose activity change, negative = inhibition, most hits filed as inhibitors; hit rate 1.2% among 410,000; AID 1159524; calls by dose curve; tested in HEK293T cells; also: read-out not given here; nearly all actives have a fitted effect of over 45% in size
RE007 growth inh: less growth of the S. pombe RE007 Vpr strain. Potency, µM (doses to about 92.2 µM), without a hit: at the top dose activity change, negative = less growth, hits mostly inhibitors. AID 651644. S. pombe RE007 Vpr strain, BacTiter-Glo ATP luminescence, 24 h. hit rate 0.21% among 360,000; active = well fitted falling curve with a large enough effect; inconclusive = small, poorly fitted or top-dose-only effect; inactive = no such curve, though single readings can be large or run the other way; also: nearly all actives have a fitted effect of over 50% in size
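Fission yeast RE007 carrying one integrated HIV-1 vpr copy, seeded at OD 0.01 in PMG+AL medium with 23 nL pinned compound. Grown 24 h at 30 degrees; viability read by BacTiter-Glo luminescence after 5 min.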
Tb PYK inh: blocks Trypanosoma brucei pyruvate kinase. TbPYK enzyme, Kinase-Glo Plus ATP luminescence, 45 min. Potency, µM (doses to about 76.8 µM), for the others: at the highest dose activity, negative = inhibition, usual class: inhibitors. hit rate 0.12% among 410,000; also: nearly all actives have a fitted effect of over 50% in size
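Screened from lowest to highest concentration, compounds were pinned into TbPYK/substrate mixtures, and ADP (130 uM final) was added. Plates sat at room temperature for 45 min prior to Kinase-Glo Plus detection by luminescence.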
An asterisk follows results filed as active; ? = inconclusive; / = no result given; [ ] = remark or other dose. Sampled rows, rich in hits. Any-hit rate of the full collection: about 3.7%. Unless noted, calls follow the shape of the dose curve; as a rule, active = well fitted curve in the direction sought with a large enough effect; inconclusive = small, poorly fitted or top-dose-only effect, or another doubt; inactive = no such curve, though single readings can be large; an effect the other way counts as inactive or inconclusive. % is scaled to controls: 0 for no effect and ±100 for the full control effect; potency is read from the fitted curve at half-maximal effect.

SMILES | Sm TGR block | FMDV antiviral | RE007 growth inh | Tb PYK inh
COc1ccccc1NC(=O)C1=C(C)Nc2nc(SC)nn2C1c1ccccc1Cl (stereo not drawn) | -2% | -13% | / | -2%
CC1(N2CCOCC2)CC2(O)C(=[N+]1[O-])CCc1c2no[n+]1[O-] (stereo not drawn) | 32µM* | 0% | 5% | -9%
O=C(OC1Cc2c(O)cc(O)cc2OC1c1cc(O)c(=O)c2c(O)c(O)cc(C3Oc4cc(O)cc(O)c4CC3OC(=O)c3cc(O)c(O)c(O)c3)c2c1)c1cc(O)c(O)c(O)c1 (stereo not drawn) | / | -7% | / | /
O=C(Nc1ccccn1)c1onc2c1CCCC2 | -3% | 14µM* | 10µM* | ?
Cc1cc(C)c2nc(N(Cc3cccnc3)C(=O)CCS(=O)(=O)c3ccccc3)sc2c1 | -29% | -11% | / | 1%
CCOC(=O)CN[C@@H](C(=O)N1CC[C@H]1C(=O)NCc1ccc(/C(N)=N/O)cc1)C1CCCCC1 | / | / | / | -4%
Cc1cc(C)c2c(NC(=O)CCl)nn(C)c2n1 | 32µM* | ? | 13% | 0%
Cc1occc1-c1nnc(SCC(=O)N2CCCc3ccccc32)n1Cc1ccco1 | 40µM* | -10% | 8% | 7%
CC(OC(=O)c1ccc(-c2ccc([N+](=O)[O-])cc2)o1)C(=O)NC(N)=O (stereo not drawn) | 4.5µM* | 0% | 2% | -7%
CCOC(=O)CSC1=NC(=O)/C(=C/c2ccc(OC)cc2)S1 | 6.3µM* | 25µM* | ? | -14%
COc1ccccc1C(=O)COC(=O)Cc1n[nH]c(=O)c2ccccc12 | 8% | -9% | -9% | -12%
COc1ccc(CC(=O)Nc2cccc(-c3ccc4nncn4n3)c2)cc1OC | -5% | 18µM* | -12% | 1%
CCOC(=O)C1(Cc2cccc(OC)c2)CCCN(C(=O)c2ccc(OC)o2)C1 (stereo not drawn) | 50µM* | 67% | -11% | -1%
O=C(Nc1c(F)cccc1F)c1ccc2c(c1)CCN2S(=O)(=O)c1ccccc1 | 2% | 0.32µM* | -6% | 2%
COc1ccccc1CN1CCC2(CC1)CCN(C(=O)c1cc(C(F)(F)F)cc(C(F)(F)F)c1)CC2 | / | -15% | / | -1%
Cc1ccccc1NC(=O)CCl | 22µM* | ? | 7% | -1%
Cc1cnc(-n2ncc(C(=O)NCC3CCCN(C)C3)c2C)nc1-c1cccs1 (stereo not drawn) | / | -4% | / | /
Cc1ccc(CS(=O)(=O)c2ncc(Cl)c(C(=O)Nc3ccc(OC(F)F)cc3)n2)cc1 | 10µM* | 25µM* | -6% | -15%
CCC(=O)N1c2ccc(S(=O)(=O)CCC(=O)N3CCN(c4ccc(F)cc4)CC3)cc2CC1C (stereo not drawn) | 5.6µM* | ? | / | 0%
O=C(CN1CCN(Cc2ccccc2Cl)C1=O)NCc1ccccc1Cl | 5µM* | 34% | / | -2%
COc1ccc(-n2c(C)cc(C(=O)COC(=O)Cc3n[nH]c(=O)c4ccccc34)c2C)cc1 | -8% | 28µM* | 6% | 1%
COc1cccc(CNC(=O)c2c(OC)cc(=O)n3c2CCN(C(=O)c2ccc(C)nc2)CC3)c1 | / | -12% | / | /
COc1ccc(CC(=O)Nc2cccc(-c3ccc4nnc(C)n4n3)c2)cc1 | 2% | -25% | -1% | -7%
CCN(CCCNC(=O)c1cc2c(=O)[nH]c3ccc(C)cc3c2s1)Cc1ccccc1 | ? | ? | / | -6%
Cc1cccc(C(=O)N2CCc3cc(CNC(=O)c4ccco4)ccc32)c1 | 1% | 28µM* | / | -1%
SMILES | Sm TGR block | FMDV antiviral | RE007 growth inh | Tb PYK inh
CCOc1ccc(C(C)=O)cc1COC(=O)c1cccnc1SC | -3% | -12% | -4% | 1%
COc1cc(C(C2=C(O)CC(C)(C)CC2=O)C2C(=O)CC(C)(C)CC2=O)cc(OC)c1OC (stereo not drawn) | 16µM* | -10% | 2% | -24%
COc1cc(=O)n2c(c1C(=O)N(C)C(C)c1ccco1)CCN(C(=O)c1ccc(C(C)=O)cc1)CC2 (stereo not drawn) | / | -9% | / | /
Cc1ccc(-c2nc(SCCOc3ccccc3C)n3[nH]c(=O)cc3n2)cc1 | 31% | -12% | / | 6%
Cc1cccn2c(=O)c3cc(C#N)c(=O)n(-c4nnc(SCc5ccc(Cl)cc5)s4)c3nc12 | 2% | -7% | / | -2%
Cc1nc2ccn(Cc3ccco3)c(=O)c2cc1C(=O)N1CCN(c2ccc(F)cc2)CC1 | -34% | -23% | / | -5%
COc1ccc(C(C)=O)cc1COc1ccccc1[N+](=O)[O-] | 11µM* | -16% | 9% | 1%
COc1ccc(S(=O)(=O)NCc2nc(N3CCCC3)c3cccc(C)c3n2)cc1OC | / | -5% | / | /
Cc1cccc2sc(N(Cc3cccnc3)C(=O)CCS(=O)(=O)c3ccccc3)nc12 | 4.5µM* | -17% | / | -15%
CN=c1scc(-c2ccccc2F)n1/N=C/c1ccc(O)c(O)c1O | 18µM* | 3.5µM* | ? | ?
CC(=O)Nc1ccc(/C=N/NC(=O)c2cc(-c3ccco3)nc3ccccc23)cc1 | 14µM* | -11% | 32% | 1%
CC(=O)/C=C/c1ccc2ccccc2n1 | 89µM* | ? | 25µM* | -6%
CCC(=O)Nc1nc(-c2ccc3c(c2)CC(C)N3S(C)(=O)=O)cs1 (stereo not drawn) | 0%[57.1 µM] | -17% | -13% | -7%
COc1ccc(NC(=O)/C(Cl)=C(/Cl)S(=O)Cc2ccc(Cl)cc2)cn1 (stereo not drawn) | 0.1µM* | 8.9µM* | 4.5µM* | 17%
N#CC(C#N)=Cc1ccc(-c2ccccc2F)o1 | 4µM* | -23% | 16% | 1%
O=c1c(Cc2ccc(F)cc2)c(O)ccn1Cc1ccco1 | -20% | 3% | -6% | -20%
O=C(c1ccc(Cl)cc1)N1CCCCC(Sc2nnc(-c3ccc4c(c3)OCO4)o2)C1=O (stereo not drawn) | -7% | 10µM* | 11% | 6%
CCOC(=O)C1=C(c2ccccc2)NC(=O)NC1c1ccc(O)c(Cl)c1 (stereo not drawn) | -1% | 8.9µM* | -8% | 2%
CCC1CN(CCNC(=O)c2ccccc2-n2cccn2)Cc2cc(OC)ccc2O1 (stereo not drawn) | / | -13% | / | /
O=C1CC(Sc2nnc(-c3ccccc3O)o2)C(=O)N1c1ccccc1 (stereo not drawn) | 4µM* | / | 50µM* | -8%
O=C(CN1CCN(Cc2ccc(F)cc2Cl)C1=O)NCCc1ccccc1 | 0% | -1% | 0% | 2%
CCc1nn(CC(=O)NCC(C)c2ccccc2)c(=O)c2cc3c(OC)cccc3n12 (stereo not drawn) | ? | -16% | / | 3%
CCC1CN(S(=O)(=O)c2cc(-c3onc(C)c3C)ccc2C)c2cc(Cl)ccc2O1 (stereo not drawn) | 6% | -16% | / | 3%
N#Cc1ccc(C[C@@H](NS(=O)(=O)c2ccc(C(=O)O)cc2)C(=O)O)cc1 | -4% | / | / | /
Cc1cc(C)nc(/N=C(\N)N2CCCCC2)n1 | 45µM* | -21% | -15% | -2%
CC(O)c1nc2ccccc2n1Cc1ccccc1 (stereo not drawn) | 5.6µM* | 4% | -13% | -3%
O=C(CCl)Nc1ccccc1C(=O)c1ccccc1 | 35µM* | ? | -8% | -7%

Screens deposited in PubChem by National Center for Advancing Translational Sciences (NCATS).
